Test results taken from PubChem BioAssay.
The source made the active and inactive calls.

What was measured:
Albumin (Bos taurus) = Albumin (Bos taurus) (UniProt P02769); assay: compounds binding labelled BSA control protein – biochemical, small-molecule microarray, Alexa647 label, 635/667 nm fluorescence, artefact control for SMM control protein annotation, profiling panel (AID 1118); conditions: BSA-A647 binding, fluorescence 635 nm, higher = more signal;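 note: score merges 667 nm emission intensity and signal-to-noise per printed compound spot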
[1] = probe aXIP binding to arrayed compounds – biochemical, NeuroSMM set, 635/667 nm fluorescence, primary screen (AID 1119); conditions: small-molecule microarray, higher = more signal, called active from +8 up or from −8 down;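 note: probe is the protein aXip251-270 applied at 1 µg/mL to compound-printed slides; binding of probe to printed compounds measured as 667 nm fluorescence plus signal to noise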
[2] = probe aNOTCH3 binding on compound microarray – biochemical, small-molecule microarray, 635/667 nm fluorescence, primary screen (AID 1120); conditions: higher = more signal;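 note: probe is a biotin-tagged antibody raised against NOTCH3 rather than NOTCH3 protein; score merges spot fluorescence near 667 nm with spot signal to noise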
[3] = probe aNOTCH2 binding on compound microarray – biochemical, small-molecule microarray, 635/667 nm fluorescence, primary screen (AID 1121); conditions: higher = more signal;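 note: score merges feature fluorescence read at 667 nm with its signal to noise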
[4] = target: Carbonic anhydrase 2 (Homo sapiens) (UniProt P00918); assay: compounds binding carbonic anhydrase 2 – biochemical, small-molecule microarray, Alexa647-labelled CAII, profiling panel (AID 1122); conditions: CAII-A647 binding fluorescence, higher = more signal
[5] = COS7 lysate on small-molecule microarray, probe aHis, 635 nm (AID 1123); conditions: COS7 cell lysate, fluorescence, higher = more signal;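 note: z-score combines 667nm fluorescence intensity with signal-to-noise per printed compound spot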
[6] = probe aLAP1 signal on lysate-treated microarray – cell lysate, small-molecule microarray, COS7 lysate, primary screen (AID 1124); conditions: probe aLAP1, fluorescence, higher = more signal;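 note: lysate comes from COS7 cells expressing LAP1 and is applied at 0.3 µg/mL; score merges spot fluorescence near 667 nm with signal-to-noise over triplicate slides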
Sam68 (KHDRBS1) = assay: compounds binding KHDRBS1 protein – biochemical, small-molecule microarray, 635 nm fluorescence, primary screen (AID 1125); conditions: higher = more signal;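 note: score merges 667 nm channel intensity with signal to noise over triplicate slides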
[7] = test system: Chordin-like protein 2 (CHRDL2); assay: compounds binding chordin-like 2 – biochemical, small-molecule microarray, 635 nm fluorescence, primary screen (AID 1126); conditions: fluorescence 635 nm, higher = more signal;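 note: printed compound slides probed with Chrdl2 protein at 4 µg/mL for 1 h at 4 C; score merges 667 nm emission intensity with signal to noise over three replicate slides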
[8] = target: Concanavalin-A (Canavalia ensiformis) (UniProt P02866); assay: compounds binding concanavalin A lectin – biochemical, small-molecule microarray, Alexa647 label, 635 nm, artefact control for SMM control protein annotation, primary screen (AID 1127); conditions: ConA-A647 binding fluorescence, higher = more signal;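 note: z combines 667 nm emission intensity with signal-to-noise across three replicate slides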
Chain of Concanavalin-A (Canavalia ensiformis) (P02866 whole entry, looked up): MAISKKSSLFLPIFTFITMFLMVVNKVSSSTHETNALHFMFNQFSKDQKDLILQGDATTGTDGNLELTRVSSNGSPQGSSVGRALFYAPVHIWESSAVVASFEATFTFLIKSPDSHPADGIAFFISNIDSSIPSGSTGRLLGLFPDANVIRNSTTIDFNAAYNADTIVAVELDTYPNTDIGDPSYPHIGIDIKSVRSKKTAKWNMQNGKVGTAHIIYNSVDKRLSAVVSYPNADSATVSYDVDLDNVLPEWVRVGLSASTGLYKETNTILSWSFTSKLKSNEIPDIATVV

Chain of Albumin (Bos taurus) (P02769 whole entry, looked up): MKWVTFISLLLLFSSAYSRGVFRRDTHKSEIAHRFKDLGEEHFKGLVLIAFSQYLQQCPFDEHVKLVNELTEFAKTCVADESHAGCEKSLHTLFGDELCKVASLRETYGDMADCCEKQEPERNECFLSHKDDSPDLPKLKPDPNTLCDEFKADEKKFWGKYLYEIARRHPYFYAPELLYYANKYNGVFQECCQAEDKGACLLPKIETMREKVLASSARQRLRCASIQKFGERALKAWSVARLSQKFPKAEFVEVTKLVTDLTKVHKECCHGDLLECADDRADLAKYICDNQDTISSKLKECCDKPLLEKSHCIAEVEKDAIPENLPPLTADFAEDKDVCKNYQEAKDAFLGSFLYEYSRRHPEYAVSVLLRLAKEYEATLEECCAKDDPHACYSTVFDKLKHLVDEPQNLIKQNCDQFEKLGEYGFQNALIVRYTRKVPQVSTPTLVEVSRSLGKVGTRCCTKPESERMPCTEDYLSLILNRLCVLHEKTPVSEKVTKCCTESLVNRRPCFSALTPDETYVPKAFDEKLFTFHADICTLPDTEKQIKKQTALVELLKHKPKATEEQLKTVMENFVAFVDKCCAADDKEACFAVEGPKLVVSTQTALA

Row | Compound | composite z-score (Albumin (Bos taurus)) | composite Z-score [1] | composite z-score [2] | composite z-score [3] | composite z-score [4] | composite z-score [5] | composite z-score [6] | composite z-score (Sam68 (KHDRBS1)) | composite z-score [7] | composite z-score [8]
1 | CC(C)=CCCC(C)=CCON=C1C[C@@H](O)[C@@H](O)[C@@H]2[C@@H]3C(=O)N(Cc4ccccc4)C(=O)[C@@H]3CC[C@@H]12 | 0.772 | -0.349 (inactive) | -0.0395 | -0.193 | -0.148 | 0.043 | -0.0612 | 0.571 | 1.4 | 0.304
2 | CON=C[C@@H](NS(=O)(=O)c1ccc(C)cc1)[C@H](C)C=CCC(=O)OC | -0.625 | -0.722 (inactive) | -0.0173 | -0.14 | -0.374 | 0.0154 | 0.22 | -1.35 | 1.26 | -0.0082
3 | CO[C@H]1COC(=O)[C@@H](C)COC(=O)[C@H](COCc2ccccc2)NC(=O)CC=C[C@H]1C | -1.04 | 2.09 (inactive) | -0.0077 | -0.135 | -0.551 | -1.73 | -0.81 | -1.17 | 1.22 | -3.77
4 | CC(CCC(=O)OC[C@H]1O[C@H](C#Cc2ccccc2)C=C[C@@H]1Oc1ccc(C)cc1)=NO[C@H](C)c1cn([C@H](CO)Cc2ccccc2)nn1 | 0.276 | 0.392 (inactive) | -0.0847 | -0.0966 | -0.0419 | 0.757 | 0.0395 | 1.12 | 0.569 | 0.79
5 | C[C@@H](c1ccccc1)N1C(=O)[C@H]2[C@H]3[C@H](O)[C@H](O)CC(=NO[C@@H]4O[C@H](CO)[C@@H](O)[C@H](O)[C@H]4O)[C@@H]3CC[C@H]2C1=O | 0.423 | -0.766 (inactive) | 0.0996 | -0.109 | -0.157 | 0.335 | -0.0315 | 0.258 | 0.25 | 0.411
6 | O=C1[C@H]2[C@H]3[C@H](O)[C@H](O)CC(=NOCc4ccccc4)[C@H]3CC[C@H]2C(=O)N1Cc1ccc2c(c1)OCO2 | 0.116 | -0.192 (inactive) | 0.0116 | -0.146 | -0.0448 | 1.1 | 0.148 | -0.18 | 0.408 | -0.261
7 | CCOC(=O)CCN1C(=O)[C@H]2[C@H]3[C@H](O)[C@H](O)CC(=NOCc4ccccc4)[C@H]3CC[C@H]2C1=O | -0.271 | 0.119 (inactive) | 0.191 | -0.0467 | -0.19 | 0.343 | -0.27 | 0.152 | 0.578 | -0.477
8 | CCCCC#C[C@@H]1C=C[C@H](OC(C)=O)[C@@H](COC(C)=O)O1 | 0.678 | 0.299 (inactive) | 0.0758 | -0.0698 | -0.0641 | 0.015 | -0.406 | 0.581 | 0.282 | 0.475
9 | CC(CCN1CCc2nc(-c3ccccc3)c(-c3ccccc3)cc2C1)=NOC[C@@H](O)COCc1ccco1 | 0.148 | 0.0366 (inactive) | 0.062 | -0.153 | 0.0111 | 0.197 | -0.202 | 1.08 | 1.03 | 0.501
10 | COc1ccc(COC(=O)NN=C2C[C@@H](O)[C@@H](O)[C@@H]3[C@@H]4C(=O)N(c5ccc(F)cc5F)C(=O)[C@@H]4CC[C@H]23)cc1 | 0.446 | 3.84 (inactive) | 0.0961 | -0.157 | -0.0507 | -0.181 | 0.0054 | -0.169 | -0.293 | 0.0493
11 | COC(=O)CC=C[C@@H](C)[C@@H](C=NO[C@@H]1O[C@H](COC(C)=O)[C@@H](OC(C)=O)[C@H](OC(C)=O)[C@H]1OC(C)=O)OC | 0.216 | -0.421 (inactive) | 0.0303 | -0.0294 | -0.605 | -0.152 | 0.124 | 0.702 | -0.0703 | -1.33
12 | CC[C@@H](c1ccccc1)n1c(=O)n2n(c1=O)[C@H]1[C@H](O)[C@@H]3O[C@@H]3C(=O)[C@H]1CC2 | 0.208 | 0.214 (inactive) | -0.0745 | -0.135 | -0.245 | -0.372 | -0.262 | 0.0274 | 0.673 | 0.576
13 | Cc1ccc(S(=O)(=O)N[C@H]2COC(=O)CC=C[C@@H](C)COC(=O)CC=C[C@@H]2C)cc1 | -1.17 | -0.821 (inactive) | -0.163 | -0.186 | -0.41 | -0.688 | -0.209 | 0.393 | 1.23 | -0.351
14 | COc1ccc(O[C@H]2C=C[C@@H](c3ccccc3)O[C@@H]2CON=CC[C@@H]2C=C[C@H](OC(C)=O)[C@@H](COC(C)=O)O2)cc1 | 0.779 | 0.112 (inactive) | 0.0893 | -0.145 | -0.198 | -0.478 | 0.221 | -0.176 | 0.366 | 0.543
15 | COc1cccc([C@H]2Oc3ccc(OC)cc3C(=NOC[C@@H](O)COCc3ccco3)[C@@H]2O)c1 | -0.859 | -0.874 (inactive) | -0.235 | -0.0942 | -1.02 | -1.34 | -0.446 | -2.24 | 0.655 | -3.36
16 | CC(C)=NO[C@H](C)c1cn([C@H](CO)Cc2ccccc2)nn1 | 0.364 | -0.178 (inactive) | -0.0932 | -0.123 | 0.13 | 0.559 | -0.536 | 0.444 | -0.0691 | 1.1
17 | COC(=O)[C@H]1[C@@H](O)[C@@]2(O)c3ccccc3O[C@@]2(c2ccccc2)[C@@H]1c1ccccc1 | -0.642 | 1.97 (inactive) | -0.1 | -0.133 | 0.18 | 0.19 | -0.221 | -0.926 | 0.14 | -0.246
18 | O=C1CCCC=C1C(O)CCOC(c1ccccc1)(c1ccccc1)c1ccccc1 (stereo not given) | 0.404 | 0.142 (inactive) | -0.158 | -0.169 | -0.252 | -0.447 | -0.146 | -1.52 | -0.0466 | -0.542
19 | CCOC(=O)CCN1C(=O)[C@H]2[C@H]3[C@H](O)[C@H](O)CC(=NNC(=O)OCc4ccccc4)[C@@H]3CC[C@H]2C1=O | 0.576 | 0.406 (inactive) | -0.0864 | -0.117 | 0.21 | -0.0034 | 0.32 | 1.19 | 0.393 | 1
20 | CCOC(=O)[C@H](CC(C)C)NC(=O)CCC1CC(OC(=O)NCCc2ccc(F)cc2)CC2(CCCC(COC(=O)NCCC(C)C)O2)O1 (stereo not given in full) | 0.281 | -0.375 (inactive) | 0.128 | -0.177 | 0.269 | 0.596 | -0.14 | -0.163 | 0.301 | 0.816
21 | COc1ccc(O[C@H]2C=C[C@@H](c3ccccc3)O[C@@H]2CON=C(C)CCC(=O)OC[C@H]2O[C@H](c3ccccc3)C=C[C@@H]2Oc2ccc(OC)cc2)cc1 | 0.12 | 0.456 (inactive) | -0.165 | -0.123 | -0.62 | -1.14 | -0.295 | -2.54 | -0.633 | -0.652
22 | CCOC(=O)[C@H](Cc1ccccc1)NC(=O)OC1CC(CCC2CC(CC)=NO2)OC2(CCCC(COC(=O)NCCC(C)C)O2)C1 (stereo not given in full) | 0.459 | 0.257 (inactive) | -0.133 | -0.179 | 0.312 | 0.86 | -0.342 | 0.676 | 0.139 | 0.918
23 | CCOC(=O)[C@H](CC(C)C)NC(=O)CCC1CC(OC(=O)NCCc2ccc(F)cc2)CC2(CCCC(COC(=O)NCC(c3ccccc3)c3ccccc3)O2)O1 (stereo not given in full) | 0.436 | 0.428 (inactive) | 0.0372 | -0.108 | 0.349 | -0.0758 | 0.0521 | 1.11 | 0.609 | 1.1
24 | CCOC(=O)[C@H](CC(C)C)NC(=O)CCC1CC(OC(=O)NCc2cccc3ccccc23)CC2(CCCC(COC(=O)NCCOC)O2)O1 (stereo not given in full) | 0.222 | -0.166 (inactive) | 0.0306 | -0.0195 | 0.431 | 1.02 | -0.0557 | 1.29 | 0.156 | 0.782
25 | C[C@H](ON=C1[C@H]2CCn3c(=O)n(-c4ccccc4)c(=O)n3[C@H]2[C@H](O)[C@@H]2O[C@H]12)c1cn([C@H](CO)Cc2ccccc2)nn1 | 0.426 | -0.285 (inactive) | -0.0788 | -0.0888 | 0.407 | 0.183 | 0.29 | 0.168 | 0.388 | 1.06
26 | CON=Cc1ccc(C(=O)N2[C@H](c3ccc(C)cc3)[C@@H](C)CC[C@H]2C(=O)OC)cc1 | 0.54 | 0.059 (inactive) | 0.0257 | -0.202 | 0.0882 | 0.715 | 0.251 | 1.11 | 0.262 | 0.669
27 | CO[C@H]1COC(=O)CC=C[C@@H](C)[C@H](NS(=O)(=O)c2ccc(C)cc2)COC(=O)CCC[C@@H]1C | -0.48 | -0.483 (inactive) | -0.0711 | -0.11 | -0.312 | -0.42 | 0.303 | 0.515 | 1.23 | -0.0177
28 | O=C1CCCC=C1C(O)CCCCBr (stereo not given) | 0.956 | 1.36 (inactive) | 0.0242 | 0.0377 | 0.778 | 1.1 | -0.101 | 0.381 | 0.0069 | 1.09
29 | CC(C)=CCCC(C)=CCON=C1C[C@@H](O)[C@@H](O)[C@@H]2[C@@H]3C(=O)N(C4CCCCC4)C(=O)[C@@H]3CC[C@@H]12 | 0.0108 | 0.244 (inactive) | -0.0048 | -0.13 | 0.276 | -0.112 | 0.0694 | 0.493 | 1.01 | 0.124
